Screens deposited in PubChem by National Center for Advancing Translational Sciences (NCATS).
The list is not random: actives were taken first. Their share in the collection is about 6.5%.
HT1080NT lethal = kills 2HG-producing HT-1080-NT fibrosarcoma cells. HT-1080-NT fibrosarcoma viability, CellTiter-Glo ATP luminescence, 48 h. Potency, µM (highest dose often 46.1 µM), for inactives: top-dose activity, negative = less viability, most hits filed as cytotoxic. 360,000 compounds, 1.6% hits. AID 686970;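 also: NT is the 2HG producing partner of a matched IDH1 knockdown line; potency is read from the fitted curve at half-maximal effect; 0% = DMSO-treated cells and -100% = media-only wells without cells; nearly all actives have a fitted effect of over 55% in size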
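Compounds were tested in concentration-response format on HT-1080-NT cells for 48 hours at 37 degrees C. Cell viability came from CellTiter-Glo luminescence; curves were classified by r2, response magnitude and activity.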
Giardia killer = kills Giardia lamblia. Giardia lamblia trophozoite viability. 340,000 compounds, 0.15% hits. activity change, % at 7.66 µM, hits read low; in the data active = activity change below about -80%; inconclusive = between about -30% and that limit;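 also: parasites exposed to compound for two days anaerobically before the ATP read; % is scaled to controls: 0 for no effect and ±100 for the full control effect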
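Compounds were tested on trophozoites seeded at 100 cells/well and held 48 hrs at 37 deg C anaerobically. An ATP-based luminescent kit measured the remaining live cells.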
TGFb inhibitor = TGF-b pathway inhibition; 410,000 compounds, 1.2% hits; HepG2 CAGA-GFP TGF-b/SMAD3 reporter, GFP fluorescence, 18 h; TGF-beta stimulated, 500 pg/mL final; Potency, µM (doses to about 46.1 µM), inactives show at the top dose activity, negative = inhibition, usual class: inhibitors; AID 588855; also: potency is read from the fitted curve at half-maximal effect; % is scaled to controls: 0 for no effect and ±100 for the full control effect; nearly all actives have a fitted effect of over 65% in size
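Inhibition was scored as loss of TGF-beta-induced (500 pg/mL final, 18 hours, 37 degrees C) GFP in HEPG2 cells carrying a CAGA-GFP reporter, in DMEM with 1% FBS. Well GFP was summed per cell; Activity was normalised to unstimulated and stimulated DMSO wells, then concentration-response fitting.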
HT1080 IDH1KD tx = toxicity to HT-1080 IDH1 knockdown cells (counter line); 360,000 compounds, 2% hits; HT-1080 IDH1 knockdown viability, ATP luminescence, 48 h; Potency, µM (highest dose often 46.1 µM), without a hit: at the top dose activity, negative = toxicity, hits mostly cytotoxic;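 also: potency is read from the fitted curve at half-maximal effect; 0% = DMSO wells and -100% = cell-free medium wells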
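% activity derives from luminescence (CellTiter-Glo), normalised to DMSO and no-cell wells. HT-1080-IDH1KD cells, 750/well, had 48 h compound exposure at 37 °C.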
IL1B secr inh = inhibitors of inflammasome signaling (IL-1 beta secretion); 360,000 compounds, 4.7% hits; AID 743279; THP-1 LPS/ATP IL-1B secretion, AlphaLISA, 16 h; active compounds read low; activity change, % at 57.5 µM; in the data active = activity change below about -50%; inconclusive = mostly about -30% to -49%; also: % is scaled to controls: 0 for no effect and ±100 for the full control effect
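Secreted IL-1B measured by AlphaLISA bead assay after 16 h compound exposure of THP-1 cells; compounds (final up to 57.5 uM) added 1 h before LPS (250 ng/mL) and ATP (1.25 mM) stimulation; lower signal means less secretion.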
HepG2 tox = kills HepG2 cells in TGF-b inhibitor counter-screen; HepG2 CAGA-GFP viability, ATP luminescence, 18 h; Potency, µM (titrated, usually from 46.1 µM), without a hit: top-dose activity change, negative = cytotoxicity, usual class: cytotoxic; 410,000 compounds, 0.76% hits; AID 588856; also: potency is read from the fitted curve at half-maximal effect
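CellTiter-Glo luminescence gave cytotoxicity after 18 hours at 37 degrees C. The cells were HepG2 CAGA-GFP in 1% FBS DMEM, stimulated with 500 pg/mL TGF-beta after compound addition. %Activity was normalised to no-cell wells (complete cell-killing) and DMSO (no toxicity), and curves were fitted and classified.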
Starred values were filed as active, the others as inactive; ? = inconclusive; · = not tested or not shown; [ ] = another dose, or the depositor's remark. Unless noted, calls follow the shape of the dose curve; as a rule, active = well fitted curve in the direction sought with a large enough effect; inconclusive = small, poorly fitted or top-dose-only effect, or another doubt; inactive = no such curve, though single readings can be large; an effect the other way counts as inactive or inconclusive.

SMILES	HT1080NT lethal	Giardia killer	TGFb inhibitor	HT1080 IDH1KD tx	IL1B secr inh	HepG2 tox
O=C(Nc1ccccc1Cl)Nc1ccccc1Cl	-19%	16	8%	19%	7	6%
CC1(C)SC(=S)N(/N=C/c2ccccc2O)C1N(O)C(=O)Nc1ccccc1 (stereo not given)	18µM*	-16	?	?	?	-29%
C/C(=N\N1CCN(Cc2ccc(Cl)cc2)CC1)c1ccc(F)cc1	4%	-14	?	3%	-10	-26%
O=C1C(c2ccc(F)cc2)N(Cc2ccc3c(c2)OCO3)C(=O)CN1C1CCCC1 (stereo not given)	1%	-12	?	-6%	-6	3%
O=C(Nc1ccccc1)Nc1ccc2ncoc2c1	2%	0	1%	0%	-63*	0.25µM*
Cc1nn(C)c(C)c1CN(C)S(=O)(=O)c1ccc2ccccc2c1	-13%	-7	-23%	2µM*	-14	-39%
C=CCn1c2ccccc2c2nnc(SCCCn3c(=O)[nH]c4ccccc43)nc21	?	-5	-27%	16µM*	-79*	-29%
CC(=O)Nc1ccc(C(=O)N/N=C/c2ccccc2OCc2ccccc2)cc1	16µM*	9	39%	21µM*	13	0%
CCOC(=O)Cn1nc(C)c(NC(=O)COc2ccccc2)c1C	11%	8	-1%	2%	14	7%
OCCC1CN(Cc2nc(-c3ccccc3)cs2)CCN1Cc1ccc(F)cc1 (stereo not given)	-23%	6	26%	-17%	-76*	8%
Cn1ncc2c(O/N=C(\N)c3ccc(C(C)(C)C)cc3)ncnc21	18µM*	30	?	6.5µM*	-101*	-100%
COCCNC(=O)CSc1nc2ccc(N3CCOCC3)cc2c(=O)n1Cc1ccc(OC)cc1	2%	15	2%	-2%	8	0%
CCC1=C(OC(=O)N(CC)CC)N2C(=O)OC(=NCc3ccccc3)[C@]2(C)[C@H]2C1=CC[C@H]1C(=O)NC(=O)[C@H]12	3%	11	6%	-1%	0	-6%
Cn1c(=O)c(C(=O)NC2CCCCCCC2)c(O)c2ccccc21	5%	-11	-6%	-2%	6	1%
COc1ccc(/C(C)=N/NC(=O)c2ccc(NS(=O)(=O)c3cccs3)cc2)cc1	0%	-25	-11%	-1%	-13	-26%
O=C(NCCSCc1c(F)cccc1Cl)Nc1ccccc1	3%	-9	7%	-1%	-75*	-14%
O=C(c1ccc(C(F)(F)F)cc1)N1CCC(=O)N(C(COCc2ccccc2)Cc2ccccc2)CC1 (stereo not given)	-3%	-11	?	-20%	-55*	17%
COc1ccccc1CC(=O)Nc1ccc([N+](=O)[O-])cc1O	?	13	?	?	-63*	-26%
O=C(N/C(=C\c1cccc([N+](=O)[O-])c1)C(=O)N(CCO)CCO)c1ccco1	7%	-4	7%	-10%	-51*	2%
O=C(c1ccco1)N1CCCC(c2nc3c(nnn3Cc3ccccc3)c(=O)[nH]2)C1 (stereo not given)	-21%	7	?	0%	16	1%
CN(C)Cc1c(C(C)(C)O)[nH]c2ccc(C(F)(F)F)cc12	0%	?	-6%	-11%	-24	-27%
CCOC(=O)C1CCCN(C(=O)c2ccc3c(c2)C(C)(C)CCC3(C)C)CC1 (stereo not given)	?	·	14µM*	?	30	-39%
CC(=O)c1ccc(-c2cccc(-c3nc4ccccn4c3NC3CCCCC3)c2)cc1	?	5	?	?	-66*	-25%
COc1ccccc1Nc1nccc(N(C)C)c1C#N	1%	2	-2%	20%	10	1%
COc1ccc(CCNc2nc(-c3ccc(C)cc3)cc(C(F)F)n2)cc1OC	·	·	-5%	·	·	-9%
SMILES	HT1080NT lethal	Giardia killer	TGFb inhibitor	HT1080 IDH1KD tx	IL1B secr inh	HepG2 tox
Cc1cccc2c(N)c3c(nc12)N(C)CC3	0%	?	-11%	4%	0	-15%
CCOC(=O)c1ccccc1NC(=O)COC(=O)CN1C(=O)C2CC=CCC2C1=O (stereo not given)	1%	-5	-5%	-15%	14	0%
Cc1ccccc1-n1cc(-c2ccccc2)nc1SCC(=O)Nc1ccc(F)cc1	·	·	?	·	·	-3%
O=C(Cn1ncc(N2CCOCC2)c(Br)c1=O)c1ccc(Cl)cc1	-5%	-11	-4%	1%	0	-9%
CCOc1ccc(-n2c(SCC(=O)Nc3ccc(CC)cc3)nc3n[nH]c(C)c3c2=N)cc1	?	-19	?	18µM*	-29	-54%
CCOc1ccc(/C=C/[N+](=O)[O-])c2ccccc12	?	-16	5µM*	13µM*	-101*	-92%
O=C(Nc1cccc2ccccc12)C12CC3CC(C1)CC(n1cnc([N+](=O)[O-])n1)(C3)C2	-11%	?	4%	-9%	-10	-2%
CCOC(=O)c1c(C)[nH]c(C)c1C(=O)COC(=O)/C=C/c1ccc(OC)cc1	?	-7	1%	15µM*	9	1%
CC(=O)N(C(C)=O)C1=C(C#N)C2(CCCCC2)Cc2ccccc21	?	-8	?	?	-74*	-23%
Oc1ccc2ccccc2c1/C=C/c1ccc2c(Br)cc(Br)c(O)c2n1	?	-20	?	29µM*	11	-83%
CCOC(=O)C1=C(C)NC(C)=C(C(=O)OCC)C1c1ccc(Br)o1	-3%	-2	?	0%	-72*	5%
CCN(CC)CCOC(=O)c1ccc(NC(=O)CCCN2C(=O)S/C(=C/c3ccc(OC)cc3)C2=S)cc1	?	20	-7%	12µM*	-69*	-28%
Cc1ccc(N(CC(=O)NC2CCCC2)C(=O)CCCC(=O)Nc2ccccn2)cc1C	18%	8	6%	11%	-8	10%
Cc1ccc(NC(=O)COC(=O)C2CCC(=O)N2)c([N+](=O)[O-])c1 (stereo not given)	-3%	0	7%	-2%	11	-7%
